According to PubChem BioAssay (NCI):
Compounds without any hit were thinned out: in the full panel of roughly 83,000, 20% have a hit.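 Assay: single dose, 48 h. Readout: percent growth (0 = no net growth; negative = cell death). Active: <10.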 Values without a mark were called inactive. Active and inactive are the calls of the source.

Experiments:
Assay in all cases: NCI-60 one-dose screen, 48 h (100 = growth as untreated, 0 = no growth, -100 = all killed)
Settings in all cases: 10 µM unless noted
[1] = test system: SK-MEL-2 melanoma
[2] = test system: SN12C renal
[3] = test system: UO-31 renal
[4] = test system: TK-10 renal
[5] = test system: ACHN renal
[6] = test system: CAKI-1 renal
[7] = test system: A498 renal
[8] = test system: CCRF-CEM leukemia
[9] = test system: MOLT-4 leukemia
[10] = test system: SR leukemia
[11] = test system: RPMI-8226 leukemia
[12] = test system: OVCAR-8 ovarian
[13] = test system: OVCAR-5 ovarian
[14] = test system: OVCAR-4 ovarian
[15] = test system: SK-OV-3 ovarian
[16] = test system: IGROV1 ovarian
[17] = test system: OVCAR-3 ovarian
[18] = test system: HS 578T breast
[19] = test system: NCI/ADR-RES ovarian

Row | SMILES | growth [1] | growth [2] | growth [3] [%] | growth [4] [%] | growth [5] [%] | growth [6] [%] | growth [7] | growth [8] | growth [9] | growth [10] | growth [11] | growth [12] | growth [13] [%] | growth [14] [%] | growth [15] [%] | growth [16] [%] | growth [17] | growth [18] [%] | growth [19] [%]
1 | Clc1cccc(/C=N/Nc2nc(N/N=C/c3cccc(Cl)c3)nc(N3CCCCC3)n2)c1 | 86.1% | 92.4% | 76.7 | 106 | 101 | 92.4 | 92.2% | 75% | 68.7% | 74.6% | 72.4% | 89.2% | 110 | 90.2 | 109 | 105 | 91.4% | 105 | 95.2
2 | O=c1[nH][nH]c(-c2ccc(F)cc2)c1-c1nc2ccccc2s1 | 100% | 82% | 87.3 | 154 | 95.1 | – | 67.9% | 86.6% | 95.8% | 103% | 97.4% | 100% | 95.9 | 106 | 88.6 | 86.8 | 108% | 96.9 | 86.8
3 | CCCCCc1ccc(S(=O)(=O)Nc2cc(-c3csc(N)n3)ccc2OC)cc1 | 112% | 89.2% | 53.5 | 113 | 98 | 88.4 | 96.6% | 57.4% | 78.6% | 98.9% | 78.2% | 95.9% | 110 | 100 | 127 | 84.5 | – | 97.1 | 88
4 | COc1ccc(/C=N/N=C(/c2ccccc2)c2ccc3nc(-c4ccc(Cl)cc4)[nH]c3c2)cc1 | 89.1% | 85.4% | 78.7 | – | 87.5 | 72.4 | 59.8% | 68.1% | 53.2% | 71.2% | 48.6% | 80.4% | 81.5 | 75 | 93.2 | 97.5 | – | 97.4 | 85
5 | Cn1c(SCC(=O)c2ccc(F)cc2)nc2ccccc2c1=O | 105% | 91.4% | 74.2 | 120 | 96.4 | 87.7 | 99.5% | 90.3% | 95.8% | 93% | 76.5% | 94.5% | 105 | 79.1 | 95.7 | 88.7 | 104% | 101 | 93.6
6 | CC(O)c1cccc(/C(N)=N/C(N)=N/c2nc3ccccc3s2)c1 (stereo not given) | 107% | 86.9% | 89.2 | 133 | 86.6 | 101 | 90.7% | 84% | 83.9% | 82.3% | 67.3% | 97.2% | 100 | 105 | 105 | 92.5 | 102% | 91.9 | 95.6
7 | C#CCOc1ccccc1C(OC(=O)c1ccccc1)C(=O)NC(C)(C)C(C)(C)C (stereo not given) | 90.6% | 95.7% | 62.7 | 101 | 97.2 | 63.5 | 120% | 79.5% | 40.6% | 64.7% | 74% | 89.3% | 102 | 85.9 | 95.8 | 68.9 | 99.9% | 91.1 | 87
8 | CN1CCC[C@]2(C)[C@H]3CC[C@@H]4[C@@H]5[C@H]6OC[C@@]5(CCC6(C)C)CC[C@@]4(C)[C@]3(C)CC[C@H]2C1(C)C | 108% | 88.9% | 91.5 | 108 | 86.9 | 10.4 | 90.1% | 66.4% | 37.7% | 5.47% (active) | 30.2% | 22.3% | 103 | 86.9 | 118 | 77.8 | – | 99 | 95.5
9 | CC1(C)CC[C@]23CC[C@]4(C)[C@H](CC[C@@H]5[C@@]6(C)CC[C@H](NCO)C(C)(C)[C@@H]6CC[C@]54C)[C@H]2[C@H]1OC3 | 97.2% | 43.3% | 73.9 | 122 | 26.4 | 29.3 | 106% | 36.5% | 15% | 3.69% (active) | 19.3% | 96.1% | 60.4 | 76.9 | 105 | 64.8 | – | 90.7 | 82.6
10 | C/C(=N\NC(=O)Nc1ccccc1)c1nnn(-c2ccc([N+](=O)[O-])cc2)c1C | 104% | 110% | 72.4 | 99.7 | 104 | 94.4 | 105% | 105% | 103% | 100% | 102% | 102% | 112 | 105 | 109 | 112 | – | 116 | 102
11 | COc1ccc2c(c1)c(-c1nn3cc(-c4ccncc4)nc3s1)cn2C | 104% | 84.3% | 53.3 | 130 | 71.4 | 50.6 | 83.7% | 43.9% | 47.2% | -3.79% (active) | 61.4% | 71.7% | 102 | 82.3 | 93.6 | 70.3 | – | 86.9 | 69.8
12 | O=S1SC(c2ccccc2)=NN1c1cc(F)cc(F)c1 (stereo not given) | 68.1% | 33.1% | 22.7 | 85.8 | 51.5 | 52.4 | 12.7% | 18.8% | 17.5% | 19.3% | 11.5% | 35.5% | 93.8 | 49.3 | 24.8 | 53.8 | – | 61.9 | 53.4
13 | CN(C)c1ccc(-c2cc(-c3c[nH]c4ccccc34)nc(N)c2C#N)cc1 | -0.536% (active) | 43.1% | 44.6 | 72.9 | 47.1 | 24.1 | -0.675% (active) | 30% | 35.4% | 9.16% (active) | 4.44% (active) | 25.6% | 48.8 | 69.5 | 30.9 | 42.2 | – | 35.6 | 14.9
14 | Cc1[nH]c(C(=O)Nc2ccccc2OCc2cccc(C(=O)NC3CCNC3)c2)c(Cl)c1Cl (stereo not given) | 101% | -33.5% (active) | 84.9 | – | 74.9 | 27.5 | 79.7% | 6.3% (active) | 1.73% (active) | -0.792% (active) | -10% (active) | -37% (active) | 45.3 | 68.3 | 107 | 31.2 | -26.7% (active) | 87.6 | 67.1
15 | Cn1ncc2c(C(=O)c3ccc(F)cc3)nc(C(C)(C)C)nc21 | 103% | 96.2% | 93.9 | 82 | 99.1 | 89.5 | 58.4% | 103% | 92.6% | 102% | 100% | 105% | 98.2 | 107 | 112 | 103 | 98.6% | 96.5 | 107
16 | O=c1nc(Nc2ccc([N+](=O)[O-])cc2O)sc2ccccc12 | 39.4% | 34.5% | 35.8 | 82 | 43.5 | 33 | -7.49% (active) | 16.6% | 31.1% | 24.2% | 3.35% (active) | 24.1% | 47.4 | 36.9 | 49.2 | 33.2 | 14% | 27.4 | 22.5
17 | Cc1ccc([C@H]2c3[nH]c4ccccc4c3C[C@H]3C(=O)N(CCCCCCC(=O)NO)CC(=O)N23)s1 | 84.9% | 85.1% | 71.9 | 64.2 | 85.5 | 60.3 | 76% | 22% | – | 23% | 27.9% | 44.4% | 52.8 | 79.5 | 86.3 | 55.7 | – | 76.6 | 94.3
